Experiment [1] deals with Vero E6 infected with SARS-CoV-2. Nature of the experiment: morphology score (similarity to uninfected cells); higher = more like uninfected cells. The following applies: 24 h.
Experiment [2] shares this test system. Nature of the experiment: SARS-CoV-2 infection rate relative to infected DMSO; higher = more infection, active = 60 or less. The following applies: 24 h.

Structures are written as SMILES.

The results in this text go back to the supplement of paper PMC13380429.

As for `c1ccc(C(O[C@@H]2CCCN(CCc3ccc4c(c3)OCO4)C2)c2ccccc2)cc1` [zamifenacin] (10 µM), the morphology score in experiment [1] was found to be 0.152. Further, in experiment [2], the SARS-CoV-2 infection rate is 96% (inactive).

In experiment [1], `Cc1cc(I)ccc1Nc1c(C(=O)NOCC2CC2)cc(F)c(F)c1F` (10 µM) came in with a morphology score of 0.0652. The SARS-CoV-2 infection rate in experiment [2] is 113% (inactive).

Turning to `CN1C(=O)C[C@@H](C(=O)N[C@@H](Cc2c[nH]cn2)C(=O)N2CCC[C@H]2C(N)=O)NC1=O` [taltirelin] (10 µM), the morphology score in experiment [1] stood at 0.0707. Further, the SARS-CoV-2 infection rate in experiment [2] is 87% (inactive).

Compound `Cc1[nH]c(/C=C2\C(=O)Nc3ccc(F)cc32)c(C)c1C(=O)NCCN1CCCC1` [toceranib] (0.833333 µM) showed a morphology score in experiment [1] of -0.0721. In addition, in experiment [2], the SARS-CoV-2 infection rate is 26% (active).

`CC(=O)Nc1cccc(O)c1` [metacetamol] (10 µM) yielded a morphology score in experiment [1] of 0.0448. In addition, in experiment [2], the SARS-CoV-2 infection rate is 97% (inactive).

Regarding `COc1ccc(CCN(C)CCCC(C#N)(c2cc(OC)c(OC)c(OC)c2)C(C)C)cc1OC` (configuration not stated) [gallopamil] (10 µM), the morphology score in experiment [1] was determined as 0.176. Moreover, the SARS-CoV-2 infection rate in experiment [2] is 98% (inactive).

Turning to `CC(N)Cc1c[nH]c2ccc(OCc3cccs3)cc12` (configuration not stated) (10 µM), in experiment [1], the morphology score was found to be 0.0586. The SARS-CoV-2 infection rate in experiment [2] is 90% (inactive).

Turning to `O=c1[nH]c(=O)n([C@H]2C[C@H](O)[C@@H](CO)O2)cc1/C=C/Br` [brivudine] (10 µM), the morphology score in experiment [1] was determined as 0.0102. Besides, in experiment [2], the SARS-CoV-2 infection rate is 108% (inactive).

For the compound `COc1cc2c(N3CCN(C(=O)Nc4ccc(OC(C)C)cc4)CC3)ncnc2cc1OCCCN1CCCCC1` [tandutinib] (10 µM), in experiment [1], the morphology score is -0.0843. Further, the SARS-CoV-2 infection rate in experiment [2] is 95.5% (inactive).

Consider `CC#C[C@@H](CC(=O)O)c1ccc(OCc2cccc(-c3ccc(C(F)(F)F)cc3)c2)cc1` (10 µM), for which the morphology score in experiment [1] amounted to 0.0803. Also, in experiment [2], the SARS-CoV-2 infection rate is 108% (inactive).

Turning to `CN(C)C(=O)COC(=O)Cc1ccc(OC(=O)c2ccc(NC(=N)N)cc2)cc1` [camostat-mesilate] (10 µM), in experiment [1], the morphology score was determined as 0.0997. In experiment [2], the SARS-CoV-2 infection rate was 114% (inactive).

Compound `COc1ccccc1OC(=O)c1ccccc1OC(C)=O` [guacetisal] (10 µM) showed a morphology score in experiment [1] of 0.0562. In addition, the SARS-CoV-2 infection rate in experiment [2] is 101% (inactive).

`CN1CCCN=C1COC(=O)C(O)(c1ccccc1)C1CCCCC1` (configuration not stated) [oxyphencyclimine] (10 µM) returned a morphology score in experiment [1] of 0.0243. Moreover, the SARS-CoV-2 infection rate in experiment [2] was 101% (inactive).

`C[N+](C)(C)CCCCCC[N+](C)(C)C` [hexamethonium] (10 µM) displayed a morphology score in experiment [1] of -0.257. Also, the SARS-CoV-2 infection rate in experiment [2] is 114% (inactive).

In experiment [1], `COc1cc(NC(=O)c2ccc(-c3ccc(Cl)cc3)o2)cc(OC)c1` (10 µM) showed a morphology score of 0.0298. For the same compound, in experiment [2], the SARS-CoV-2 infection rate is 112% (inactive).

On to `Cc1cc(-c2nc(C(=O)Nc3cn(C4CCOCC4)nc3C(N)=O)co2)ccn1` (10 µM), for which the morphology score in experiment [1] was -0.166. In addition, the SARS-CoV-2 infection rate in experiment [2] is 118% (inactive).

In experiment [1], `CC(C)(C)c1ccc(S(=O)(=O)NCc2ccc(C(=O)Nc3cccnc3)cc2)cc1` (0.833333 µM) had a morphology score of 0.0631. Further, the SARS-CoV-2 infection rate in experiment [2] is 107% (inactive).

`CCCC(=O)O[C@]1(C(=O)COC(C)=O)CC[C@H]2[C@@H]3C[C@H](F)C4=CC(=O)C=C[C@]4(C)[C@@]3(F)[C@@H](O)C[C@@]21C` [difluprednate] (10 µM) yielded a morphology score in experiment [1] of 0.215. For the same compound, in experiment [2], the SARS-CoV-2 infection rate is 100% (inactive).

For `O=[N+]([O-])c1ncc[nH]1` [azomycin-(2-nitroimidazole)] (10 µM), in experiment [1], the morphology score was -0.138. Moreover, in experiment [2], the SARS-CoV-2 infection rate was 105% (inactive).

Consider `COc1cc(OC)cc(N(CCNC(C)C)c2ccc3ncc(-c4cnn(C)c4)nc3c2)c1` [erdafitinib] (0.833333 µM), for which, in experiment [1], the morphology score worked out at 0.151. The SARS-CoV-2 infection rate in experiment [2] was 108% (inactive).

For the compound `O=C(NCCN1CCC2(CC1)C(=O)NCN2c1cccc(F)c1)c1ccc(F)c(F)c1` (10 µM), the morphology score in experiment [1] amounted to 0.259. The SARS-CoV-2 infection rate in experiment [2] was 75.5% (inactive).

In the case of `CN=C(N)NCCC[C@H](N)C(=O)O` [L-monomethylarginine] (10 µM), the morphology score in experiment [1] came out at 0.197. The SARS-CoV-2 infection rate in experiment [2] is 97% (inactive).

On to `c1ccc2c(c1)CCC[C@H]2Nc1nc2ccccc2[nH]1` (10 µM), for which the morphology score in experiment [1] was found to be 0.268. The SARS-CoV-2 infection rate in experiment [2] is 89% (inactive).

As to `CONC(=N)c1ccc(-c2ccc(-c3ccc(C(=N)NOC)cc3)o2)cc1` [pafuramidine] (10 µM), the morphology score in experiment [1] amounted to 0.0672. Besides, in experiment [2], the SARS-CoV-2 infection rate was 106% (inactive).

As to `CCCCOc1nc(N)c2c(n1)N(Cc1cccc(CN3CCCC3)c1)CC(=O)N2` (10 µM), the morphology score in experiment [1] is -0.135. In addition, the SARS-CoV-2 infection rate in experiment [2] is 106% (inactive).

In experiment [1], `CC(C)(C)C#Cc1cc(N(C(=O)[C@H]2CC[C@H](C)CC2)[C@H]2CC[C@@H](O)CC2)c(C(=O)O)s1` (10 µM) yielded a morphology score of -0.117. In experiment [2], the SARS-CoV-2 infection rate is 107% (inactive).

In turn, `CC1(C)Cc2c(-c3ccccc3)c(-c3ccc(Cl)cc3)c(CC(=O)O)n2C1` [licofelone] (10 µM) yielded a morphology score in experiment [1] of 0.31. Further, in experiment [2], the SARS-CoV-2 infection rate is 105% (inactive).

For the compound `C=C1/C(=C\C=C2/CCC[C@]3(C)[C@@H]([C@H](C)CC[C@@H](O)C(C)C)CC[C@@H]23)C[C@@H](O)C[C@@H]1O` [tacalcitol] (10 µM), the morphology score in experiment [1] is -0.24. The SARS-CoV-2 infection rate in experiment [2] was 120% (inactive).

Turning to `CC(C)C(=O)Oc1ccc(CO)cc1[C@H](CCN(C(C)C)C(C)C)c1ccccc1` [fesoterodine] (10 µM), the morphology score in experiment [1] is 0.096. For the same compound, the SARS-CoV-2 infection rate in experiment [2] was 108% (inactive).

In experiment [1], `N[C@@H]1CN(c2c(F)cc3c(=O)c(C(=O)O)cn([C@@H]4C[C@@H]4F)c3c2Cl)CC12CC2` [sitafloxacin] (10 µM) gave a morphology score of -0.0334. For the same compound, the SARS-CoV-2 infection rate in experiment [2] is 106% (inactive).

`O=C1C2C=Nc3ccccc3C2=NN1c1ccc(Cl)cc1` (configuration not stated) (10 µM) returned a morphology score in experiment [1] of -0.264. In addition, the SARS-CoV-2 infection rate in experiment [2] was 120% (inactive).
